Measurements as given in PubChem BioAssay (NCI).
About 83,000 compounds went through this panel and 20% of them were active in at least one assay; those are over-represented in the sample as a whole.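 96-well plates, one dose, 48 hours. Percent growth reported; active if below 10.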 Values without a mark were called inactive. Active and inactive are the calls of the source.

Each compound was assayed on HCT-116 colon (assay: NCI-60 one-dose screen, 48 h (100 = growth as untreated, 0 = no growth, -100 = all killed)). Details: 10 µM unless noted.

Structure (SMILES) | growth
Cc1nn(-c2ccccc2)c2ncnc(N/N=C/c3cccc(O)c3)c12 | 24%
C=C1CC[C@@H]2[C@]3(C)COC(c4ccccc4)O[C@@H]3CC[C@@]2(C)[C@@H]1C/C=C1/C(=O)OC[C@H]1O (stereo partly drawn) | 38.4%
CN(C)CCNC(=O)c1ccc(-c2nc3ccc4[nH]ncc4c3c3c2CCC3)cc1 | 2.43% (active)
Fc1ccc(-c2cc3nc(C(Cl)Cl)nc(-c4ccc(F)cc4)n3n2)cc1 | 4.72% (active)
C=C(C=O)[C@@H]1CC[C@]2(C)[C@H](C(=O)C=C3[C@H]4C[C@](C)(C(=O)OC)CC[C@]4(C)CC[C@]32C)[C@@]1(C)CCC#N | -56% (active)
CCc1ccc(SC2c3ccc(N(CC)CC)cc3Oc3nc(N)c(C#N)c(N)c32)cc1 (stereo not drawn) | -83.1% (active)
CCOC(=O)C1=NNC(c2ccc(Cl)cc2)C1C(=O)N1C(=S)NC(=O)C1CC(C)C (stereo not drawn) | 97.8%
C#CCn1cccc1CNc1ccc(OC)cc1 | -68.7% (active)
NC(N)=Nc1ccc(Oc2cccc(NC(N)=Nc3ccc(Br)cc3)c2)cn1 | 69.2%
CC1(C)CC[C@]2(CN)CC[C@]3(C)C(=CC[C@@H]4[C@@]5(C)CCCNC(C)(C)[C@@H]5CC[C@]43C)[C@H]2C1 | 90.6%
O=C1C(c2ccccc2)=C(N2CCc3ccccc32)OC1(Cl)Cl | 2.36% (active)
CC(=O)c1nnn(-c2c(C(=O)n3nc(C)cc3C)sc(=S)n2-c2ccccc2)c1C | 104%
COC(=O)C1(C)CCC[C@]2(C)[C@H]3C[C@H]4C(C(C)C)=C[C@]3(CC[C@@H]12)[C@H]1[C@@H]4[C@@H](OC(=O)c2ccco2)CC[C@@H]1OC(=O)c1ccco1 (stereo partly drawn) | 110%
